Assay results published in PubChem BioAssay (NCI).
About 83,000 compounds went through this panel and 20% of them were active in at least one assay; those are over-represented in the sample as a whole.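 Compound tested at a single concentration for 48 hours in 96-well plates; a percent growth value below 10 was scored as active.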 Active and inactive are the calls of the source.

How the values were obtained:
Test in all cases: NCI-60 one-dose screen, 48 h (100 = growth as untreated, 0 = no growth, -100 = all killed)
Conditions in all cases: 10 µM unless noted
[1] = tested on: SK-MEL-2 melanoma
[2] = tested on: EKVX NSCLC
[3] = tested on: SN12C renal
[4] = tested on: UO-31 renal
[5] = tested on: TK-10 renal
[6] = tested on: ACHN renal
[7] = tested on: CAKI-1 renal
[8] = tested on: A498 renal
[9] = tested on: CCRF-CEM leukemia
[10] = tested on: MOLT-4 leukemia
[11] = tested on: SR leukemia
[12] = tested on: RPMI-8226 leukemia
[13] = tested on: OVCAR-8 ovarian
[14] = tested on: OVCAR-5 ovarian
[15] = tested on: OVCAR-4 ovarian
[16] = tested on: SK-OV-3 ovarian
[17] = tested on: IGROV1 ovarian
[18] = tested on: OVCAR-3 ovarian
[19] = tested on: HS 578T breast
[20] = tested on: NCI/ADR-RES ovarian

Measured: growth

CN(C)CCCC1(c2ccc(F)cc2)OCc2cc(-c3ccc4cc[nH]c4c3)ccc21 (stereo not given)
active: [10] -8.83% | [11] -2.82%
inactive: [1] 87.6% | [2] 61.6% | [3] 58.6% | [4] 30.2% | [5] 92.9% | [6] 36.2% | [7] 30.4% | [8] 81.5% | [9] 33.2% | [12] 36.7% | [13] 57.9% | [14] 84.4% | [15] 44.4% | [16] 90.2% | [17] 23% | [18] 45.6% | [19] 54.6% | [20] 56.8%

CCOc1cccc(/C=N/NC(=O)c2cccc(Nc3ccnc(C(F)(F)F)c3)c2)c1O
inactive: [1] 58.7% | [2] 21.3% | [3] 33.2% | [4] 17.3% | [5] 49.5% | [6] 24.4% | [7] 18.3% | [8] 61.5% | [10] 18.2% | [11] 41.4% | [12] 27.3% | [13] 24.4% | [14] 40.9% | [15] 39.1% | [16] 30.2% | [17] 24.2% | [18] 43.2% | [19] 43.7% | [20] 37.6%
active: [9] 6.39%

O=C(CSc1nnc(-c2cc(-c3ccccc3)nc3ccccc23)n1-c1ccccc1)Nc1ccc(C(=O)/C=C/c2ccc(Cl)cc2)cc1
inactive: [1] 112% | [2] 88.5% | [3] 85.1% | [4] 84.4% | [5] 110% | [6] 87.1% | [7] 81.5% | [8] 81.5% | [9] 72.2% | [10] 68.6% | [11] 80.2% | [12] 66.6% | [13] 93.1% | [14] 90.1% | [15] 91.6% | [16] 94.2% | [17] 108% | [18] 97.2% | [19] 89.1% | [20] 95.3%

O=C1c2ccccc2C(=O)c2c1c(C(=O)NCc1ccccc1)c1ccccn21
inactive: [1] 87.8% | [2] 105% | [3] 107% | [4] 89.8% | [5] 97.2% | [6] 103% | [7] 91.7% | [8] 95.6% | [9] 90.2% | [10] 96.3% | [11] 90.9% | [12] 95.8% | [13] 93.9% | [14] 111% | [15] 105% | [16] 102% | [17] 97.8% | [18] 116% | [19] 97.9% | [20] 103%

C=CCOC(=O)C1=C(C)N(CC)C(=O)NC1c1c(Cl)n(C)c2ccccc12 (stereo not given)
inactive: [1] 108% | [2] 98.4% | [3] 102% | [4] 76.1% | [5] 102% | [6] 82.2% | [7] 61.5% | [8] 95% | [10] 93.7% | [11] 96.1% | [12] 93.8% | [13] 98.2% | [14] 90% | [15] 103% | [16] 102% | [17] 98.9% | [18] 108% | [19] 96.4% | [20] 94.1%
active: [9] -28%

COc1ccccc1N(C(C)=O)C1=C(Cl)C(=O)c2ccccc2C1=O
active: [1] -38.2% | [5] -6.2% | [6] -29.5% | [9] -16.9% | [11] -13.9% | [12] -19.2% | [18] -23.3% | [20] 0.618%
inactive: [2] 10.1% | [3] 16% | [4] 11.4% | [7] 10.6% | [8] 36.2% | [10] 10.9% | [13] 19.1% | [14] 23.1% | [15] 22.4% | [16] 17.6% | [17] 13.8% | [19] 42.7%

CCOC(=O)C#Cc1c(C(=O)OCC)nnn1Cc1ccc(C(F)(F)F)cc1
inactive: [1] 97.1% | [2] 93.6% | [3] 57.7% | [8] 104% | [10] 25.1% | [13] 69% | [14] 91.2% | [15] 67.1% | [16] 99.7% | [17] 81.8% | [18] 13.6% | [19] 113% | [20] 97.1%
active: [4] 1.49% | [5] 8.7% | [6] -25.4% | [7] 0.164% | [9] 8.84% | [11] -1.42% | [12] 7.43%

CN1CCN(CCCOc2cccc3nc(Nc4ccc(F)c(F)c4)ccc23)CC1
active: [1] -49.7% | [4] -54.3% | [5] -4.13% | [6] -31.4% | [7] -29.1% | [9] -26.9% | [10] -38.4% | [11] 0.217% | [12] -14.5% | [14] -20.9% | [17] -12.4% | [18] 8.36%
inactive: [2] 34% | [3] 24.4% | [8] 33.6% | [13] 24.5% | [15] 39.3% | [16] 24.2% | [19] 16.8% | [20] 12.1%

COc1cc(OC)c(C(=O)C(CN(C)C)CN(C)C)cc1OC
active: [5] -79.2% | [6] -87.6% | [9] -58.1% | [10] -39.8% | [11] -49.3% | [12] -18.1% | [18] 1.07%
inactive: [1] 105% | [2] 20.3% | [3] 107% | [4] 10.4% | [7] 20.3% | [8] 113% | [13] 104% | [14] 110% | [15] 54.1% | [16] 85.1% | [17] 109% | [19] 108% | [20] 94.3%

COc1ccc(CCN2C(=O)/C(=C/c3ccc(C4Oc5ccccc5C5CC(c6ccccc6)=NN54)cc3)SC2=S)cc1 (stereo not given)
inactive: [1] 103% | [2] 97.4% | [3] 101% | [4] 80.7% | [5] 104% | [6] 102% | [7] 89.8% | [8] 115% | [9] 36.6% | [10] 100% | [11] 105% | [12] 96% | [13] 108% | [14] 103% | [15] 109% | [16] 103% | [17] 100% | [18] 105% | [19] 103% | [20] 110%

Nc1ncnc2c1N=C(c1ccc3c(c1)OCO3)CC(c1cccc(Nc3ccnc4cc(C(F)(F)F)ccc34)c1)N2 (stereo not given)
active: [12] 5.05%
inactive: [1] 88% | [2] 89.5% | [3] 75.5% | [4] 76.9% | [5] 99% | [6] 98.3% | [7] 78.4% | [8] 74.5% | [9] 64.8% | [10] 93.5% | [11] 23.3% | [13] 67.7% | [14] 108% | [15] 89.2% | [16] 80.2% | [17] 84.2% | [18] 95.1% | [19] 85.8% | [20] 88.3%

CCOC(=O)c1c(C)nc2ccccc2c1/C=C/c1cccs1
inactive: [1] 63.6% | [2] 67.6% | [3] 78.4% | [4] 63.6% | [5] 90.2% | [6] 76.5% | [7] 63% | [8] 84.5% | [9] 76.4% | [10] 49.4% | [11] 68.6% | [12] 50.7% | [13] 74.8% | [14] 87.8% | [15] 40.4% | [16] 75.9% | [17] 72.1% | [18] 82.7% | [19] 98.9% | [20] 43.5%

CCOC(=O)c1c(C)nc2c(c1N)CC(=O)N2Cc1ccc(OC)cc1
inactive: [1] 51.2% | [2] 47.7% | [3] 41.1% | [4] 33.8% | [6] 28.4% | [7] 76.4% | [8] 63.5% | [9] 117% | [10] 90.3% | [11] 56.2% | [12] 67.1% | [13] 13.6% | [14] 80.4% | [17] 46.4% | [18] 16.4% | [19] 29.4% | [20] 34.4%
active: [5] 0.0562% | [15] 7.06% | [16] 8.96%

C=C1C(=O)O[C@H]2[C@H]1CC/C(COC(=O)c1cc3cc(Cl)ccc3[nH]1)=C\CC[C@@]1(C)O[C@@H]21
active: [1] -84.2% | [2] -83% | [3] -61.2% | [4] -93.6% | [5] -99.3% | [6] -89.2% | [7] -89.8% | [8] -11.9% | [9] -24.8% | [10] -21% | [11] -25.6% | [12] -29.9% | [13] -72.9% | [14] -69.9% | [15] -81.9% | [17] -82.7% | [18] -91.3% | [19] -22% | [20] -35.3%
inactive: [16] 27.6%

C=CCC(CCCC)(C(=O)OCC)C(=O)OCC
inactive: [1] 100% | [2] 114% | [3] 110% | [4] 85.3% | [5] 104% | [6] 102% | [7] 96.7% | [8] 111% | [9] 93.2% | [10] 108% | [11] 95.9% | [12] 94.8% | [13] 102% | [14] 106% | [15] 116% | [16] 117% | [17] 119% | [18] 118% | [19] 127% | [20] 108%
